Screening results deposited in PubChem by several laboratories.
BH1578 lux ind: quorum light induction in luxS cqsA deficient V. cholerae; V. cholerae BH1578 lux reporter, luminescence, 6 h; activation, % at 18.7 µM; 350,000 compounds, 0.16% hits; AID 588436; in the data active = activation mostly above about 9.7%, no sharp cut-off; inconclusive = no clear call, values can overlap the other calls; inactive = mostly below about 3.7%
MazEF act: MazEF (E. coli) toxin RNase activation; P0AE70; FAM/BHQ RNA-DNA oligo cleavage fluorescence, 5 h; 350,000 compounds, 0.32% hits; AID 504720; activation, % at 20 µM; in the data active = activation above about 50%
Target sequence (P0AE70 whole entry, looked up): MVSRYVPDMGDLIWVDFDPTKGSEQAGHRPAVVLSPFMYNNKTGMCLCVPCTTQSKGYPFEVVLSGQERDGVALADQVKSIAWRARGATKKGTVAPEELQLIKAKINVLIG
Anthrax LF inh2: inhibitors of Bacillus anthracis lethal factor protease; multiplex microsphere protease cleavage assay, LF; inhibition, % at 10 µM; 360,000 compounds, 0.12% hits; AID 588501
BoNT-F LC inh: inhibitors of Botulinum neurotoxin F light chain protease | Multiplex microsphere protease cleavage assay, flow cytometry | inhibition, % at 10 µM | 360,000 compounds, 0.22% hits | AID 588497; in the data active = inhibition above about 35%, passing the limit was not always enough; inconclusive = no clear call, values can overlap the other calls
Autofluor counter: flagged as autofluorescent in microsphere protease counterscreen; 360,000 compounds, 3.1% hits; compound autofluorescence counterscreen, microsphere flow cytometry; hits give high values; AID 624483; fluorescence intensity (test concentration not listed); in the data active = fluorescence intensity above about 16000; inconclusive = no clear call, values can overlap the other calls
BoNT-A LC inh2: blocks Botulinum neurotoxin A light chain protease; multiplex microsphere protease substrate cleavage, flow cytometry; inhibition, % at 10 µM; 360,000 compounds, 0.17% hits
Large screens that a line does not name were inactive; ! = a repeat was not active. An excerpt weighted towards active compounds, which were near 3.9% of everything screened. Rule as the data show it, unless noted: active = inhibition above about 30%; inconclusive = no clear call, values can overlap the other calls; inactive = below that.

COC(=O)c1cc(Cl)c(NC(=O)c2cc(OC)c(OC)c(OC)c2)cc1OC	Autofluor counter 21669
CCOC(=O)C1C(c2ccccc2)C(C(=O)OCC)C1c1ccccc1 (centres undefined)	none
COc1ccccc1C(=O)Nc1ccnn1C1CCN(C)CC1	none
CCN1C(=O)[C@H]2[C@@H](c3ccc(C)cc3)N3C(=O)N(c4ccc(OC)cc4)C(=O)[C@@]3(C)[C@H]2C1=O	none
Cc1cccc(CN2CCN(CC(=O)N3CCCC3)C2=O)c1	none
CC(N)c1csc(Nc2ncccn2)n1 (centres undefined)	none (no result: MazEF act)
c1ccc2[nH]c(-c3ccnc4ccccc34)nc2c1	Autofluor counter 17421!
N#CCCN(Cc1ccccc1)C(C(=O)NC1CCCCC1)c1cc2ccccc2o1 (centres undefined)	none (no result: BH1578 lux ind, MazEF act)
O=C(CSc1nnc(-c2ccccc2)n1-c1ccccc1)N1c2ccccc2Sc2ccccc21	Autofluor counter 21718
CCOC(=O)C1C(=O)C=C(/C=C/c2ccc(N(C)C)cc2)CC1c1ccccc1 (centres undefined)	MazEF act 106.0
N#Cc1nc(Cc2cccc3ccccc23)oc1NCC1CCCO1 (centres undefined)	Autofluor counter 21943
Cc1ccc(NC(=O)C2CCN(S(=O)(=O)c3ccc4ccccc4c3)CC2)nc1	none
O=C(NC1CCCC1)c1cnn2c(C(F)(F)F)cc(-c3ccc4c(c3)OCO4)nc12	MazEF act 76
C[C@H](CO)N1C[C@H](C)[C@@H](CN(C)S(=O)(=O)c2ccc(F)cc2)Oc2ccc(NC(=O)C3CC3)cc2C1=O	none
Cc1cc(NC(=O)CCN2CCC(C(N)=O)CC2)ccc1Br	none
Cc1ccccc1NC1=NC(=S)N(CC(N)=O)C12CCOC(C)(C)C2 (centres undefined)	BoNT-F LC inh 45
CC(=O)c1c(C(C)=O)c(C)n(-c2ccc(O)cc2)c1C	Autofluor counter 21526
COc1cc2oc(=O)cc(CN3CCOCC3)c2cc1Cl	none (no result: BH1578 lux ind, MazEF act)
CC(C)(C)NC(=O)C(c1ccco1)N(C(=O)Cn1nnc(-c2ccc(F)cc2)n1)c1cccc(F)c1 (centres undefined)	Autofluor counter 22593
Cc1occc1C(=O)N/N=C/c1c[nH]c2ccccc12	Autofluor counter 22938
CCC(C)(C)n1nnnc1C(c1cc2cc(OC)c(OC)cc2[nH]c1=O)N1CCc2ccccc21 (centres undefined)	Autofluor counter 24005
O=C(c1cc(-c2ccc(Cl)c(Cl)c2)on1)N1CCN(c2ccccc2)CC1	Autofluor counter 21958
O=C(Nc1c(-c2ccccc2)nc2ccccn12)c1cccc(F)c1	BoNT-F LC inh 36
Cc1cccc(C)c1NC(=O)c1sccc1SCc1cccc(C(F)(F)F)c1	Autofluor counter 17658
CC1(C)Cc2c(c(N3CCOCC3)nc3sc4c(NCc5ccccc5)nnnc4c23)CS1	Autofluor counter 23609
COC(=O)c1ccc(/C=C(\C#N)c2nc3ccccc3s2)cc1	none
CCN(CC)c1ccc(/C=N/N(c2ccccc2)c2ccccc2)c(O)c1	none
O=S(=O)(/N=C(/Nc1cccc2ccccc12)c1ccc(F)cc1)c1ccccc1	none
Cn1cc([N+](=O)[O-])c(C(=O)Nc2ccn(Cc3c(F)c(F)cc(F)c3F)n2)n1	Autofluor counter 23100, BoNT-A LC inh2 inconclusive
COc1ccc(/C=C/C(=O)OCC(=O)N2c3ccccc3CC2C)c(OC)c1 (centres undefined)	none
N#C/C(=C\c1ccco1)C(=O)Nc1ccc(S(N)(=O)=O)cc1	none
Cc1nc(NC(=O)c2cc3c(s2)CCCCC3)sc1C(=O)N(C)C	none
O=C1CSc2ccccc2N1Cc1ccc(F)cc1	Autofluor counter 21142
CC(C)Nc1nc(Nc2ccc(Cl)cc2F)c2sccc2n1	none (no result: MazEF act)
CCO/C=C1/C(=O)N(C(C)=O)c2ccccc21	Autofluor counter 22792, BoNT-A LC inh2 inconclusive
CN1CCN(S(=O)(=O)c2ccc(-c3ccccc3)cc2)CC1	Autofluor counter 22073
CCCCNCCOCCSc1ccc(Cl)cc1	Autofluor counter 21188
CC(=O)c1ccc(OC(=O)Cc2cccc3ccccc23)cc1	BoNT-F LC inh inconclusive
COc1ccc2c(c1)C(C1=C(O)CC(C)(C)CC1=O)C1=C(CC(C)(C)CC1=O)O2 (centres undefined)	Autofluor counter 24480
c1coc(CNc2c3c(nc4ncnn24)CCCC3)c1	none (no result: BH1578 lux ind)
O=C(c1cccs1)N1CCN(CCCc2ccccc2)CC1	Autofluor counter 21596
O=C(/C=C/c1ccncc1)c1ccc(NC(=O)c2ccccc2F)cc1	none
COc1ccc(-c2ccnc(SCC(=O)c3ccc(OC)c(OC)c3)n2)cc1	none
COc1ccc(C)cc1Nc1n[n+](-c2ccccc2)c(-c2cc([N+](=O)[O-])cc(OC)c2O)s1	MazEF act 445.0
Nc1c2c(nn1-c1ccccc1)CCC2	none
Brc1ccc(-n2c(SCc3nc4ccccc4[nH]3)nnc2-c2ccncc2)cc1	none
CCOC(=O)c1[nH]c2ccc(C)cc2c1N	Autofluor counter 22785
COc1ccc(-c2nnc3sc(-c4ccccc4OC)nn23)cc1	none
Cc1ccc2c(c1)N(CC(=O)NCc1ccco1)C(=O)CO2	none
CCN1CCN(CC(=O)N2c3ccccc3CC2C)CC1 (centres undefined)	Autofluor counter 24267
COC(=O)c1sc(NC(=O)c2cc3c(s2)CCCC3)nc1C	Autofluor counter 25221
Cc1cc(-c2c(C(=O)N3CCOCC3)c(C)nn2-c2cccc(C(F)(F)F)c2)no1	BoNT-F LC inh inconclusive, BoNT-A LC inh2 inconclusive
O=C(CCOc1ccccc1F)N1CCN(c2ccccc2O)CC1	none
Nc1nc(SCC(=O)N2CCCc3ccccc32)n[nH]1	none
CCOc1cccc(-c2nn3c(-c4ccco4)nnc3s2)c1	Autofluor counter 23209
COc1ccc(S(=O)(=O)NCCOc2ccccc2)cc1OC	Autofluor counter 22108
CCn1c(NC(=O)c2ccc(COc3ccc(C)cc3[N+](=O)[O-])o2)nc2ccccc21	Autofluor counter 22323
Cc1cc(NC(=O)CSc2nnc(CNc3ccc(F)cc3)n2C2CCCCC2)no1	Autofluor counter 23158
CCCn1[nH]cc(SC)c(=O)c1=O	Autofluor counter 16432, BoNT-A LC inh2 inconclusive
N#C/C(=C\c1cccc(O)c1)C(=O)N1CCCCC1	BoNT-F LC inh 47
